The results in this text go back to PMC7862700, “An all-to-all approach to the identification of sequence-specific readers for epigenetic DNA modifications on cytosine”.

Common to all, as to assay: DAPPL (digital affinity profiling via proximity ligation, sequencing); 10 mM Tris-HCl pH 7.5, 50 mM NaCl, 1 mM DTT, 4% glycerol, room temperature, 30 min; GST-TFs on glutathione beads, 16-mer random dsDNA library, 0.1% formaldehyde crosslink after washing; high values mean tight binding
One assay concerns the target T1, FEV (Homo sapiens, UniProt Q99581 1-238).
T1 sequence: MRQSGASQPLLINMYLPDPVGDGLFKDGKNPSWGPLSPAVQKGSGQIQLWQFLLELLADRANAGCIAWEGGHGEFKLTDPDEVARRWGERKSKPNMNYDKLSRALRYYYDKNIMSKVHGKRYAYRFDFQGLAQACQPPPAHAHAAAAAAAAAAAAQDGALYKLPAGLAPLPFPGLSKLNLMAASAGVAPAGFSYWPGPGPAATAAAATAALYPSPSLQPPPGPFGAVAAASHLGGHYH
The following applies: protein: recombinant; tags: N-terminal GST; dsDNA, one strand shown. A digest of the protocol:
(§1)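 Each value of binding signal is a hexamer's read frequency for a factor divided by the same hexamer's frequency in the tag-only sample. Barcoded, bead-captured GST fusions of human transcription factors made in yeast were pooled with that sample and incubated with 200 nmole of a random double-stranded 16-mer DNA library in Tris/NaCl/DTT/glycerol buffer at room temperature for 30 min. Washing, 0.1% formaldehyde crosslinking, proximity ligation, PCR and Illumina NextSeq500 sequencing followed.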

The next assay concerns the target ETV5 (Homo sapiens, UniProt P41161 1-510). The conditions noted are these: protein: recombinant; tags: N-terminal GST; dsDNA, one strand shown. In outline:
as §1

The next assay has as its target HSF1 (Homo sapiens, UniProt Q00613 1-529). The conditions noted are these: protein: recombinant; tags: N-terminal GST; chain copies: 3; dsDNA, one strand shown. In outline: as §1
The target of the next assay is T2, SPIC (Homo sapiens, UniProt Q8N5J4 1-248).
T2 sequence: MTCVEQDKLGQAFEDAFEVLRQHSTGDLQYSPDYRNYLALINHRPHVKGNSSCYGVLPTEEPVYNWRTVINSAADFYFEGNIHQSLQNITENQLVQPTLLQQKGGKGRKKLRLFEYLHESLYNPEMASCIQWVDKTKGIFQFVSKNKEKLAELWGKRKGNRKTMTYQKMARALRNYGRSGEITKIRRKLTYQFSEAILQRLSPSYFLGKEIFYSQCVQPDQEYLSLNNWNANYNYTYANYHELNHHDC
The conditions noted are these: protein: recombinant; tags: N-terminal GST; dsDNA, one strand shown. In outline: as §1

The next assay addresses ELF4 (Homo sapiens, UniProt Q99607 1-663). The following applies: protein: recombinant; tags: N-terminal GST; dsDNA, one strand shown. In outline:
as §1

Another assay concerns the target T3, ELK4 (Homo sapiens, UniProt P28324-2 1-405).
T3 sequence: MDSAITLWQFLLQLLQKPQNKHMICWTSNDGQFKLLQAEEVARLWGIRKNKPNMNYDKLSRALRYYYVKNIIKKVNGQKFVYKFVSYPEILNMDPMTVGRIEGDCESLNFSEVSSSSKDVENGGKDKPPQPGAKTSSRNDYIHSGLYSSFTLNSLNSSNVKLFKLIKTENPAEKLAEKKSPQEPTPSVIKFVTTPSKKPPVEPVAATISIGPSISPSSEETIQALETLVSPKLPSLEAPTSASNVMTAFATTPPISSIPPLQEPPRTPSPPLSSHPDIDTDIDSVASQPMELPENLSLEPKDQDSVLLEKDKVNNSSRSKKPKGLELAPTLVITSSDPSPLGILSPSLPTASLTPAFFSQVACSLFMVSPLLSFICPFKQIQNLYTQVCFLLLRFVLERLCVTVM
The conditions noted are these: protein: recombinant; tags: N-terminal GST; dsDNA, one strand shown. A digest of the protocol: as §1

The next assay addresses T4, ETV2 (Homo sapiens, UniProt O00321 1-342).
T4 sequence: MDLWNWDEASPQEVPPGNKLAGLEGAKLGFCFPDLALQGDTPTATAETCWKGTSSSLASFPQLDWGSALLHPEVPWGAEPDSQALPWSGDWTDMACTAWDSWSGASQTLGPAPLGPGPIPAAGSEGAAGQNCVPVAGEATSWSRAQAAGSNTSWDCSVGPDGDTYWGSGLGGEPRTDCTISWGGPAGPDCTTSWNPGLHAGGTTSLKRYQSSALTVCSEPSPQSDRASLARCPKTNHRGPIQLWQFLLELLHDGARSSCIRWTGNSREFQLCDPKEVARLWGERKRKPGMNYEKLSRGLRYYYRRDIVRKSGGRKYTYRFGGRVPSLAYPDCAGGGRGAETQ
The following applies: protein: recombinant; tags: N-terminal GST; dsDNA, one strand shown. A digest of the protocol: as §1

A further assay has as its target T5, ELF3 (Homo sapiens, UniProt P78545 1-371).
T5 sequence: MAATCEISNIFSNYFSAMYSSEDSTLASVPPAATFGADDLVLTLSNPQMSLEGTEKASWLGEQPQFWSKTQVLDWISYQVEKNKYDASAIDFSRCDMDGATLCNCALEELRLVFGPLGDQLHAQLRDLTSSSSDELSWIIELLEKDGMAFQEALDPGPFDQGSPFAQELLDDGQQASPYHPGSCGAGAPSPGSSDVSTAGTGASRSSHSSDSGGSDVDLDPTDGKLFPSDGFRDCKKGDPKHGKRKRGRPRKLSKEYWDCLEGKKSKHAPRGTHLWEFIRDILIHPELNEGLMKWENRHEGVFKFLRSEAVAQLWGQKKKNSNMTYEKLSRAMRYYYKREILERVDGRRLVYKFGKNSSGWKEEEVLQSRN
The following applies: protein: recombinant; tags: N-terminal GST; dsDNA, one strand shown. In outline: as §1

Another assay concerns the target CRX (Homo sapiens, UniProt O43186 1-299). The following applies: protein: recombinant; tags: N-terminal GST; dsDNA, one strand shown. In outline:
as §1

The target in the next assay is ETV1 (Homo sapiens, UniProt P50549 1-477). The conditions noted are these: protein: recombinant; tags: N-terminal GST; dsDNA, one strand shown. A digest of the protocol:
as §1

Another assay deals with T6, ERF (Homo sapiens, UniProt P50548 1-548).
T6 sequence: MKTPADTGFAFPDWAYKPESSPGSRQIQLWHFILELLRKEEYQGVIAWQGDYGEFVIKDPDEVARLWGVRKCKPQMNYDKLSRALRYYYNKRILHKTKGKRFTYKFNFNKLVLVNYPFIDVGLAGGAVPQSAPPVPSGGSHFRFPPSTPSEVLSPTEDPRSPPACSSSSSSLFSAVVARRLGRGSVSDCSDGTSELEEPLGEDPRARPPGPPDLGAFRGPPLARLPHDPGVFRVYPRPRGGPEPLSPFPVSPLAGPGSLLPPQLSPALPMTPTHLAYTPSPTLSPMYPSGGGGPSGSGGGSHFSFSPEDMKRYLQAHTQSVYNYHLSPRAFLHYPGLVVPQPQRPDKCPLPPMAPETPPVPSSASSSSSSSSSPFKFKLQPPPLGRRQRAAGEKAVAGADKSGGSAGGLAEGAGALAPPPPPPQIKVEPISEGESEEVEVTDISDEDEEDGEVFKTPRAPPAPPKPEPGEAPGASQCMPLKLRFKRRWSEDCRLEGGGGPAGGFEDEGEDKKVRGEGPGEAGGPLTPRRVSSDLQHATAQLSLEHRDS
The conditions noted are these: protein: recombinant; tags: N-terminal GST; dsDNA, one strand shown. In outline: as §1

Another assay concerns the target T7, ETV3L (Homo sapiens, UniProt Q6ZN32 1-361).
T7 sequence: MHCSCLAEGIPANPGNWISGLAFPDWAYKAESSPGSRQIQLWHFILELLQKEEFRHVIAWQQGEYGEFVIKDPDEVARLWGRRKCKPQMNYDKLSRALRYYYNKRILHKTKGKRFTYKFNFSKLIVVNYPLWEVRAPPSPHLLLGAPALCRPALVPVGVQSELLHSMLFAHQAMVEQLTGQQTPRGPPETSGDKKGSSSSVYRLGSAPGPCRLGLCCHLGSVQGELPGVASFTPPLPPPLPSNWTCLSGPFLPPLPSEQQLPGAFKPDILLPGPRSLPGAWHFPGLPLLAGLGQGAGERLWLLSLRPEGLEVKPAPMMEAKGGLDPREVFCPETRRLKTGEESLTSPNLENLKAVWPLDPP
The conditions noted are these: protein: recombinant; tags: N-terminal GST; dsDNA, one strand shown. A digest of the protocol:
as §1

The target of the next assay is T8, ETS2 (Homo sapiens, UniProt P15036 1-469).
T8 sequence: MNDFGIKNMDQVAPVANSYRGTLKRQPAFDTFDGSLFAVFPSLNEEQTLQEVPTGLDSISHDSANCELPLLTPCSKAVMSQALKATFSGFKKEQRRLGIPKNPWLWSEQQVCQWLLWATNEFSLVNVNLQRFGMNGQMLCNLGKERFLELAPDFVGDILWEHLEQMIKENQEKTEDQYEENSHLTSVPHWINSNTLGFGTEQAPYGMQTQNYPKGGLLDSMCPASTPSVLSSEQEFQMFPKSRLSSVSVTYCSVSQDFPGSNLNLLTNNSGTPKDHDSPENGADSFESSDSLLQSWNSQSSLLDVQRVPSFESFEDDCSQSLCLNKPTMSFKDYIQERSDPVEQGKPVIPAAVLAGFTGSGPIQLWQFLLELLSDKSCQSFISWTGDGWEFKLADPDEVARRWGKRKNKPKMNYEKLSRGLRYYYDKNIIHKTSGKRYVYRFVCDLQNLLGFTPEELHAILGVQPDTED
The conditions noted are these: protein: recombinant; tags: N-terminal GST; dsDNA, one strand shown. A digest of the protocol: as §1

The next assay deals with T9, SPDEF (Homo sapiens, UniProt O95238 1-335).
T9 sequence: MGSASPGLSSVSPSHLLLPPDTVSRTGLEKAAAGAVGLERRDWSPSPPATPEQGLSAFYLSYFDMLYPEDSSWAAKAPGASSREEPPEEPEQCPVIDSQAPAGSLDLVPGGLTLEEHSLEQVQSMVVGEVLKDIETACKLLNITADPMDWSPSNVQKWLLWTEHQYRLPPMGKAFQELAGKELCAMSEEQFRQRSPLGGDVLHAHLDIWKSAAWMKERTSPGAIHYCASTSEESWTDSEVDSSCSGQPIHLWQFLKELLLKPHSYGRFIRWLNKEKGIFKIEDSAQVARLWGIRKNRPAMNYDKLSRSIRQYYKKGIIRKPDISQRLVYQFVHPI
The following applies: protein: recombinant; tags: N-terminal GST; dsDNA, one strand shown. In outline:
as §1

Another assay deals with T10, ETV7 (Homo sapiens, UniProt Q9Y603 1-341).
T10 sequence: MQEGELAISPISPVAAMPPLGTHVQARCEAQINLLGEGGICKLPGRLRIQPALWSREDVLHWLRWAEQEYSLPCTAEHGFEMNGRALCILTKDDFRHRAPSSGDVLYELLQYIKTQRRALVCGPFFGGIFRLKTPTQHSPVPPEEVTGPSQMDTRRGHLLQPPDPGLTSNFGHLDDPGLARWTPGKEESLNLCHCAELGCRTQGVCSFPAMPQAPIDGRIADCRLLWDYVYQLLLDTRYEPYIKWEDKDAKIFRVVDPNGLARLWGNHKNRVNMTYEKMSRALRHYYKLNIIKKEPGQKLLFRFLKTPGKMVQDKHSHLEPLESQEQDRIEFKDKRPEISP
The following applies: protein: recombinant; tags: N-terminal GST; dsDNA, one strand shown. A digest of the protocol:
as §1

Another assay addresses T11, ELF5 (Homo sapiens, UniProt Q9UKW6-2 1-255).
T11 sequence: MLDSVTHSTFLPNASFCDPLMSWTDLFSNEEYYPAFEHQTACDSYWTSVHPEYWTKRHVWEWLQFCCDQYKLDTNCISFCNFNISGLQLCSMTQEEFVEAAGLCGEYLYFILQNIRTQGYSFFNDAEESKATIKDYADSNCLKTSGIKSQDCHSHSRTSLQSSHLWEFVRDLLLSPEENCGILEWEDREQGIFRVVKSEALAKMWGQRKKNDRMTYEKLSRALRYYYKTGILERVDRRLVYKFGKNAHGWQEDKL
The following applies: protein: recombinant; tags: N-terminal GST; dsDNA, one strand shown. A digest of the protocol: as §1

In the next assay the target is T12, ETV3 (Homo sapiens, UniProt P41162-2 1-143).
T12 sequence: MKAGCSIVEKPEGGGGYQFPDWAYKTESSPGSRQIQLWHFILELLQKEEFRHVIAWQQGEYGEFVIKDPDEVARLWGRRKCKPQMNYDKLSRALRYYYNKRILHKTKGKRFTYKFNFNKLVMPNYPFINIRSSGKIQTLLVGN
The following applies: protein: recombinant; tags: N-terminal GST; dsDNA, one strand shown. In outline: as §1

The target of the next assay is ETV6 (Homo sapiens, UniProt P41212 1-452). The following applies: protein: recombinant; tags: N-terminal GST; dsDNA, one strand shown. In outline:
as §1

ELF4, sequence (Q99607 whole entry): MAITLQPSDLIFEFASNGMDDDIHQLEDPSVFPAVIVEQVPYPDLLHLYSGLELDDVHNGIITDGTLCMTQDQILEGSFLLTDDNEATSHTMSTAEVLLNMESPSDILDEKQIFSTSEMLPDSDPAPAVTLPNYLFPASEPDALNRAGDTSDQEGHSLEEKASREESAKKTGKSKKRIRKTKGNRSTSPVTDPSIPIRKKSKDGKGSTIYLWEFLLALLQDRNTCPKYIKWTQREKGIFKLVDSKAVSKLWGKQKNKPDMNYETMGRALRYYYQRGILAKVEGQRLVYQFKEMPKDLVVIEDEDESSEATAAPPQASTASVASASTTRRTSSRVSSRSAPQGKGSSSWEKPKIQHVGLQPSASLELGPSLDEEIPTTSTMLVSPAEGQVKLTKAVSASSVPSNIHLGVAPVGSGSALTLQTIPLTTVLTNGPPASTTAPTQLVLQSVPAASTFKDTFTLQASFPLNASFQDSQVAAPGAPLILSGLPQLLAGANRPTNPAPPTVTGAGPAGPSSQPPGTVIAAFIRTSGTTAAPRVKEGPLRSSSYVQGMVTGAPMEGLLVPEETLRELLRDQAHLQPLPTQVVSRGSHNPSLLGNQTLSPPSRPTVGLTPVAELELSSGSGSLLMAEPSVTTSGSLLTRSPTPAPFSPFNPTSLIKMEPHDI
ETV6, sequence (P41212 whole entry): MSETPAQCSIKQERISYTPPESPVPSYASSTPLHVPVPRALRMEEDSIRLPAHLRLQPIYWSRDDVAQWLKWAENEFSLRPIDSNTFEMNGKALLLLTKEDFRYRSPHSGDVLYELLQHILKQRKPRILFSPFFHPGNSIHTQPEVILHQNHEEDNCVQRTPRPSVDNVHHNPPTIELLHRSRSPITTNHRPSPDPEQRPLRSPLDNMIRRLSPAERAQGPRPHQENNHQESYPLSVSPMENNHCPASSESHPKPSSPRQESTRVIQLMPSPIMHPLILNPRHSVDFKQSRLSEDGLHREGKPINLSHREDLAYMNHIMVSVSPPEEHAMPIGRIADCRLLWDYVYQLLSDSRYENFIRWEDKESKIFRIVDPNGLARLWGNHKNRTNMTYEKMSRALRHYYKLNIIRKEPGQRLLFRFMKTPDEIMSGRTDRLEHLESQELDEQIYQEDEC
CRX, sequence (O43186 whole entry): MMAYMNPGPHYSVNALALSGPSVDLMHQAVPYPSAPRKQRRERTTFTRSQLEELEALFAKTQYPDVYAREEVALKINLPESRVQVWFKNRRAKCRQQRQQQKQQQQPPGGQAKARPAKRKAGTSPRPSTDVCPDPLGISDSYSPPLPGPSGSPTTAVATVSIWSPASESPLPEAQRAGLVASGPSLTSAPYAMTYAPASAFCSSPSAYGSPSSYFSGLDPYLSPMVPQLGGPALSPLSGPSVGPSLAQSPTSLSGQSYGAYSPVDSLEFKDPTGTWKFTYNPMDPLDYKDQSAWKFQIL
HSF1, sequence (Q00613 whole entry): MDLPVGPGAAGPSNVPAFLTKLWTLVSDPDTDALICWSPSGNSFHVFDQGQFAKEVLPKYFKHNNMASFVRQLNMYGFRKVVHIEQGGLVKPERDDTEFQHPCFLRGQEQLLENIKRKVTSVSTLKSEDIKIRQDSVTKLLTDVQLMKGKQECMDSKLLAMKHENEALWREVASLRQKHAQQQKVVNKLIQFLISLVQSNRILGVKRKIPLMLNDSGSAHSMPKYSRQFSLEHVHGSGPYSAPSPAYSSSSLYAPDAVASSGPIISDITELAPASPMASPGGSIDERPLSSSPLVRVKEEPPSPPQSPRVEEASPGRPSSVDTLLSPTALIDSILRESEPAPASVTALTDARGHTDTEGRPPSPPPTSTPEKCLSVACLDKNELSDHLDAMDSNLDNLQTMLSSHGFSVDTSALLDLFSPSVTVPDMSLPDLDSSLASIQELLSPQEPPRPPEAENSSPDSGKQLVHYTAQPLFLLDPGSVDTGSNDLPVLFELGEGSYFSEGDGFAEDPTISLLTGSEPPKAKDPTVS
ETV5, sequence (P41161 whole entry): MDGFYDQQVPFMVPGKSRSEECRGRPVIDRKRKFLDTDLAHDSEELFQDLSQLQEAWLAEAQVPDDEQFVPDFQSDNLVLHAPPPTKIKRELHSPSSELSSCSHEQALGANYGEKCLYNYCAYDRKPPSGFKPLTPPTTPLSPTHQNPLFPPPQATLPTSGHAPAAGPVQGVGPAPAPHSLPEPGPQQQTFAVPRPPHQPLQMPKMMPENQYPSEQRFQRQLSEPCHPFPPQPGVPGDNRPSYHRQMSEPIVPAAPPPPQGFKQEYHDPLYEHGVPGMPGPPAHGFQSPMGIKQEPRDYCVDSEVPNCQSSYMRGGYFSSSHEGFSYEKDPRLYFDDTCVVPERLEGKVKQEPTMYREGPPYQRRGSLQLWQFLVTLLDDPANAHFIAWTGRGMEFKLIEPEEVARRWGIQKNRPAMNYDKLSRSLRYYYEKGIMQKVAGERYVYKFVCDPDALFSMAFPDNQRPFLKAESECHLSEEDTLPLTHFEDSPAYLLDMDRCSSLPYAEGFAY
ETV1, sequence (P50549 whole entry): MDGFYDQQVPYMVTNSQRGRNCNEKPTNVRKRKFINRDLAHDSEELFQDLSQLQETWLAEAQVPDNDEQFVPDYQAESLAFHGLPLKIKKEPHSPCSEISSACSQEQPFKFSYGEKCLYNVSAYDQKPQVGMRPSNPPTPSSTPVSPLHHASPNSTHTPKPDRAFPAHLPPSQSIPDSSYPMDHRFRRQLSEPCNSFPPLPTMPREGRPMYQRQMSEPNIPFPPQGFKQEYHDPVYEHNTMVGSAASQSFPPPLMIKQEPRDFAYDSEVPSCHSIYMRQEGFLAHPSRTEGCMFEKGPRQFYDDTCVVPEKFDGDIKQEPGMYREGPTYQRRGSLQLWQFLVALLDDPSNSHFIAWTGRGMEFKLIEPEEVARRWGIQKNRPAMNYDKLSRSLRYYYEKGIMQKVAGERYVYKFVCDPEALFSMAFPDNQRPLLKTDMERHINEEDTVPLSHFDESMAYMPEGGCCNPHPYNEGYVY

For the sequence TTCTCC, the binding signal in the assay with FEV was 1.63 fold enrichment (6-mer frequency, TF over GST control); in the assay with ETV5 it was 1.49 fold enrichment (6-mer frequency, TF over GST control); in the assay with HSF1 it was 1.98 fold enrichment (6-mer frequency, TF over GST control); with SPIC, 1.37 fold enrichment (6-mer frequency, TF over GST control); with ELF4, 1.51 fold enrichment (6-mer frequency, TF over GST control); with ELK4, 1.63 fold enrichment (6-mer frequency, TF over GST control). The binding signal in the assay with ETV2 is 1.39 fold enrichment (6-mer frequency, TF over GST control); with ELF3, 1.4 fold enrichment (6-mer frequency, TF over GST control); with CRX, 1.51 fold enrichment (6-mer frequency, TF over GST control); with ETV1 it was 1.45 fold enrichment (6-mer frequency, TF over GST control); with ERF, 1.53 fold enrichment (6-mer frequency, TF over GST control); with ETV3L it was 1.58 fold enrichment (6-mer frequency, TF over GST control). Moreover, the binding signal in the assay with ETS2 was 1.53 fold enrichment (6-mer frequency, TF over GST control); with SPDEF, 1.52 fold enrichment (6-mer frequency, TF over GST control); in the assay with ETV7 it was 1.46 fold enrichment (6-mer frequency, TF over GST control); in the assay with ELF5 it was 1.51 fold enrichment (6-mer frequency, TF over GST control); in the assay with ETV3 it was 1.5 fold enrichment (6-mer frequency, TF over GST control); in the assay with ETV6, 1.48 fold enrichment (6-mer frequency, TF over GST control).
